# Data taken from PMC4336329 (PLoS ONE, 2015).
# About 2,200 (0.71%) of roughly 310,000 compounds showed an effect of 50% or more. Effects have a minus sign here. What follows is part of a selection rich in strong results, with near analogues and random picks from the rest.
# Target: human ether-à-go-go-related gene (hERG) potassium channel (human, UniProt Q12809)
# Assay: primary screen, population patch clamp on CHO cells stably expressing hERG; higher = less effect of the substance
# human ether-à-go-go-related gene (hERG) potassium channel, sequence (Q12809 whole entry, looked up): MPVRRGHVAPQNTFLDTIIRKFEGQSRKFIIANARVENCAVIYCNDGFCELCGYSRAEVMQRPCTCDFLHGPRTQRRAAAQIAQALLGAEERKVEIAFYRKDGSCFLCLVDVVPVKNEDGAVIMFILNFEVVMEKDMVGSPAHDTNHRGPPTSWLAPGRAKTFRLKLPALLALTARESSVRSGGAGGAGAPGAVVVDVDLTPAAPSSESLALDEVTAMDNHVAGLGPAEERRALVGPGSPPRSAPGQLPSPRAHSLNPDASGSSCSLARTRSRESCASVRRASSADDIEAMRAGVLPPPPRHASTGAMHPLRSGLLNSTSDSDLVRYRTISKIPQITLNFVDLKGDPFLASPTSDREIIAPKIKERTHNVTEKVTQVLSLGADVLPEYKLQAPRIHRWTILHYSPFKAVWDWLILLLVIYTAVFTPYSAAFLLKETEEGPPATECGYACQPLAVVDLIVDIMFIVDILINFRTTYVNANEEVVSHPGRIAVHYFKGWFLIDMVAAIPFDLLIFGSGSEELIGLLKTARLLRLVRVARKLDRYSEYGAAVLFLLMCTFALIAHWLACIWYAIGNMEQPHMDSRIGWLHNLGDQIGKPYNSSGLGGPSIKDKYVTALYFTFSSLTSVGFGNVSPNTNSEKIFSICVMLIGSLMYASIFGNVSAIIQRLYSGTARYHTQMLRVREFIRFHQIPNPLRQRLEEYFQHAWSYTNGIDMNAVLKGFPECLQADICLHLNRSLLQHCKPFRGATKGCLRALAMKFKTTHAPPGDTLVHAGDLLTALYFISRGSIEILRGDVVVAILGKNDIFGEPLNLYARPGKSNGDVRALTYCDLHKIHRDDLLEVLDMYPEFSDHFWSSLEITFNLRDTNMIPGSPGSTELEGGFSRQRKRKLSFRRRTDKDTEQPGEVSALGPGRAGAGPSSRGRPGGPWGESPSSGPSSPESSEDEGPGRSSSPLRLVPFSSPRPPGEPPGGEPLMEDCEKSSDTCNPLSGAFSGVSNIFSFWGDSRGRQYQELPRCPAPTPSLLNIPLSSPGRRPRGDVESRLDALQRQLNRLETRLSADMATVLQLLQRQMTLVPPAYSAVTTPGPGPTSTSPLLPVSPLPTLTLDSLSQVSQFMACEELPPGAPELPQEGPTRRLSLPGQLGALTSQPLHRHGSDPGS
row,SMILES,"hERG current change (%, negative = inhibition) at 1uM [%]"
1,CCc1ccccc1NC(=O)CN1CCN(CC(=O)Nc2ccc(-c3ccccc3)cc2)CC1,-7.45
2,O=C(NC1CCCC1)C(c1ccccn1)N(Cc1ccccc1F)C(=O)c1csnn1 (stereo not drawn),10.7
3,CCC(C)n1c(=N)c(C#N)cc2c(=O)n3cccc(C)c3nc21 (stereo not drawn),-16.6
4,C/C(=N\NC(=O)c1cccc(F)c1)c1ccc(NC(=O)Cc2ccccc2)cc1,12.8
5,N#CC1=C(N)Oc2nc[nH]c(=O)c2C1c1cccs1 (stereo not drawn),17.3
6,CCN1CCN(Cc2nc(N)nc(Nc3ccc(C)c(C)c3)n2)CC1,-14.8
7,COc1ccc(OCCN2CCOCC2)cc1,20.7
8,N#Cc1ccccc1OCc1cccc(S(=O)(=O)N2CCOCC2)c1,11.3
9,O=[N+]([O-])c1ccccc1/C=C\C=N\N1CCN(c2ccccc2)CC1,-7.95
10,O=[N+]([O-])c1ccc(CS(=O)(=O)N2CCN(c3ccccc3)CC2)cc1,-3.45
11,CCc1ccc(CN2CCC(Oc3ccc(C(=O)N4CCCCC4)cc3)CC2)cc1,-61.5
12,Cc1nc2ccccc2n1CCc1nc2c3ccccc3nc(SCC#N)n2n1,-0.451
13,O=C(c1cccc(S(=O)(=O)N2CCOCC2)c1)N(Cc1ccc(F)cc1)Cc1ccco1,-55.2
14,O=C(O)c1ccc2c(c1)C(=O)N(c1cc([N+](=O)[O-])ccn1)C2=O,10.8
15,COCCNC(=S)NC12CC3CC(CC(C3)C1)C2,11.3
16,CCOC(=O)C1(CCCc2ccccc2)CCN(C2CCC2)CC1,-57.1
17,Cc1cccn2c(=O)c3cc(C(=O)NC4CCCCC4)c(=N)n(Cc4ccc(F)cc4)c3nc12,-16
18,COc1ccc(C(=O)N2CCN(C3CCN(Cc4ccccc4)CC3)CC2)cc1OC,-14.5
19,CC(=O)C1=C(NC(=O)c2ccc(F)cc2)CC2C1C2(C)C (stereo not drawn),9.7
20,CCOC(=O)C1CCN(CC(O)COc2ccc(C(C)(C)C)cc2)CC1.Cl (stereo not drawn),-53.2
21,CCOc1ccc(CN2CCC(n3nccc3NC(=O)c3ccccc3OC)CC2)cc1,-89.4
22,Cc1ccc(Cl)cc1S(=O)(=O)N1CCC(C(=O)NC2CCN(Cc3ccccc3)CC2)CC1,-66.1

row,SMILES,"hERG current change (%, negative = inhibition) at 1uM [%]"
1,Cc1cc(C)nc(/N=C(\N)N(Cc2ccccc2)Cc2ccccc2)n1,-31.2
2,CC(C)CCN1CCN(Cc2cccn2-c2nccs2)CC1CCO (stereo not drawn),-17.6
3,Cc1ccc(Cl)cc1NC(=O)C1CCCN(S(C)(=O)=O)C1 (stereo not drawn),7.81
4,Cc1ccc(C(=O)NCCCNCCCNC(=O)c2ccc(C)nc2)cn1,-10.3
5,Cc1c(C(=O)N2CCC(N3CCSCC3)CC2)oc2c(F)cccc12,2.81
6,COc1ccc(OCC(=O)Nc2ccc3c(c2)OCO3)cc1,11.7
7,COc1ccc(/C(N)=N/OC(=O)CCc2ccccc2)cc1,4.26
8,CCN(CC)CCSc1nnc2c3cc(F)ccc3n(Cc3ccccc3)c2n1,-53.8
9,COc1ccc(/C=C/C(=O)NCCOc2ccc(C)cc2)cc1,10.5
10,Cc1cc(C(=O)CN2CCN(CC(=O)Nc3ccc(F)cc3)CC2)c(C)n1C1CC1,-72.3
11,O=C(CN1CCc2ccccc2C1)Nc1ccccc1C(=O)NC1CC1,3.95
12,CCOC(=O)N1CCC(N2C(=O)c3ccccc3C2Nc2c(C)cccc2C)CC1 (stereo not drawn),-57.6
13,CCSc1nc2sc3c(c2c(=O)[nH]1)CC(C)(CC)OC3 (stereo not drawn),18.7
14,COc1cccc2sc(N(CCCN(C)C)C(=O)COc3ccc(Cl)cc3)nc12.Cl,-68.9
15,Cl.OC(CN1C2=NCCCN2c2ccccc21)c1ccc(Br)cc1 (stereo not drawn),-86.2
16,CCOC(=O)c1c(CN2CCCCC2)n(C)c2cc(Br)c(OC)cc12,9.14
17,O=C(NCCN=C1NS(=O)(=O)c2ccccc21)c1ccc2nccnc2c1,18.3
18,COc1ccc(CNCCC(c2ccccc2)c2ccc3c(c2)OCO3)cc1.Cl (stereo not drawn),-68.7
19,COc1ccc(N2CCC(CNS(=O)(=O)c3cccc(C(F)(F)F)c3)C2)cc1 (stereo not drawn),4.38
20,O=C(CN1CCN(C(=O)c2cncn2-c2ccccc2)CC1)Nc1ccccc1Cl,-83.4
21,Cc1cc(=O)oc2cc(OCCCN3C(=O)c4ccccc4C3=O)ccc12,-0.574
22,Cc1sc2ncnc(NC3CCN(Cc4ccccc4)CC3)c2c1C,-56.9

row,SMILES,"hERG current change (%, negative = inhibition) at 1uM [%]"
1,CCCCNC(=O)N1CCOCCOCCN(C(=O)NCCCC)CCOCCOCC1,7.75
2,CCOc1cc(-c2nc3cc(C)ccn3c2NCC2CCCO2)ccc1O (stereo not drawn),-47.3
3,Cc1csc(NC(=O)CSc2nncs2)n1,8.29
4,Cc1cccc(C)c1NC(=S)NN(Cc1ccccc1)c1ccccc1,10.3
5,COCCCNC(=O)c1cccn2c(=O)c3cc4ccccc4cc3nc12,-8.65
6,COc1ccccc1S(=O)(=O)Cc1ccc(C(=O)NCCN2CCCCCC2)o1,9.15
7,COc1ccc(C(=O)Nc2ccccc2C(=O)Nc2ccc(C(=O)O)cc2)cc1,15
8,COc1ccc(N2C(=O)C(OC(C)=O)C2c2ccc(C)cc2)cc1 (stereo not drawn),7.38
9,Cc1ccc(NS(=O)(=O)c2cc(NC(=O)c3cc4c(s3)CCCC4)ccc2C)c(C)c1,7.78
10,O=C(O)C(=O)O.c1ccc(-c2ccc(OCCCNC3CCCC3)cc2)cc1,-54.9
11,CN(C)CCCn1c(SCC(=O)N2CC(=O)Nc3ccccc32)nc2ccccc2c1=O,9.8
12,Cc1cccn2c(=O)c3cc(C#N)c(=NC(=O)c4cccs4)n(CCCOC(C)C)c3nc12,-26.1
13,O=C(C1CCN(CC2CC=CCC2)CC1)N(CCc1ccccc1)Cc1ccccc1 (stereo not drawn),-47
14,Cc1ccc(Cn2c(=N)n(CC(O)COc3ccccc3)c3ccccc32)cc1.Cl (stereo not drawn),-36.1
15,CCOC(=O)c1cccc(NC(=O)CCNS(=O)(=O)c2cc(Br)cnc2N)c1,14.4
16,CC(=O)Nc1ccc(OS(=O)(=O)c2ccc(Cl)cc2)cc1,-1.62
17,OC(COc1ccc(Cl)cc1)CN1CCN(c2ccccn2)CC1 (stereo not drawn),-37.7
18,Cn1c(C(=O)NCCCN2CCCCC2)cc2sccc21,-13.7
19,Cc1cccc(NC(=O)CCN2CCN(C/C=C/c3ccccc3)CC2)c1.Cl,-82.5
20,CC(C)(C)c1ccc(C(=O)N2CCN(CCNC(=O)C(=O)NCc3ccccc3)CC2)cc1,-8.22
21,COc1ccc(N2CCN(c3cc(C)nc4ccc(OC)cc34)CC2)cc1,-31
22,CCN1CCN(C(c2ccc(OC)cc2)C(O)C(=O)c2c[nH]c3ccccc23)CC1 (stereo not drawn),-64.4

row,SMILES,"hERG current change (%, negative = inhibition) at 1uM [%]"
1,CC(=O)c1ccc(-n2ccnc2)cc1,7.14
2,O=C(NCCCCc1ccccc1)C12CN(Cc3ccccc3)CC1C(c1cccc([N+](=O)[O-])c1)=NO2 (stereo not drawn),10.9
3,N#Cc1cncc(-c2ccc3c(c2)OCCOCCOCCOCCOCCO3)n1,-95.2
4,CCCCn1c(=NC(=O)c2ccco2)c(C(=O)OCC)cc2c(=O)n3ccccc3nc21,-44.1
5,Cc1ccc(CCNC(=O)C2CCCN(S(=O)(=O)N3CC(C)CC(C)C3)C2)cc1 (stereo not drawn),16.3
6,N#Cc1ccc(S(=O)(=O)NCC(=O)OCC(=O)NCCc2ccccc2)cc1,14.7
7,Cc1ccc(C(=O)N2CCN(c3ccccc3)CC2)cc1NC(=O)c1ccco1,1.43
8,CCOC(=O)CC1C(=O)NCCN1c1nc2c(C)cccn2c(=O)c1/C=C1\SC(=S)N(C(C)CC)C1=O (stereo not drawn),9.18
9,Cc1ccc(NC(=O)COc2ccc(S(=O)(=O)N3CCOCC3)cc2)cc1,13.6
10,CC(Nc1nc(N2CCN(CCO)CC2)nc2ccccc12)c1ccccc1 (stereo not drawn),-25.9
11,O=S(=O)(CCc1nnc(-c2ccc(Br)cc2)o1)c1ccc(Cl)cc1,6.04
12,Oc1cnn(-c2ccccc2)c1,5.96
13,COc1ccc(S(=O)(=O)N2CCCC2CNC(=O)C(=O)NC2CCCCCC2)cc1 (stereo not drawn),-3.96
14,COc1ccc(OC)c(NC(=O)CN2CCC(NC(=O)c3ccccc3C)CC2)c1,-4.31
15,CSc1ccc(CN(C)CC(=O)NCc2ccccc2)cc1,-11.1
16,COc1ccc(/C=C(\NC(=O)c2ccc([N+](=O)[O-])cc2)C(=O)NCCCn2ccnc2)cc1,-14.4
17,O=C(CSCc1cccc(CSCC(=O)Nc2ccccc2)n1)Nc1ccccc1,-59.7
18,CCN=C(NCC)SC1CC(=O)N(c2ccc(OCC)cc2)C1=O (stereo not drawn),7.6
19,CCN(CC)c1ccc(NC(=O)CN2CCN(CC(=O)Nc3ccccc3F)CC2)cc1,-13
20,COC(=O)c1cc2ccsc2n1CC(=O)Nc1ccc(N(C)C)cc1,5.25
21,CCOC(=O)CSc1nc2ccccc2c(=O)n1CC1CCCO1 (stereo not drawn),9.44
